# Measured values reported in PubChem BioAssay (NCATS).
# Unmarked numbers belong to inactive results. Results filed as inconclusive are left out. A call without a number means that no potency is given here. The source made the active and inactive calls. Unless noted, calls follow the shape of the dose curve; as a rule, active = well fitted curve in the direction sought with a large enough effect; inconclusive = small, poorly fitted or top-dose-only effect, or another doubt; inactive = no such curve, though single readings can be large; an effect the other way counts as inactive or inconclusive.
# Tests used:
# C33A = experiment: Primary qHTS to identify gynecologic anti-cancer compounds using libraries of approved drugs and bioactive compounds (AID 1345084); details: Gynecologic cancer cell panel viability, ATPlite luminescence, 48 h; series mostly up to 57.5 µM; also: nearly all actives have a fitted effect of over 55% in size
# Summary of the method: (§1)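 Five-point cytotoxicity, 48 h drug exposure at 37 C, 5% CO2, on cells seeded 16 h beforehand. ATP content read by ATPlite luminescence.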
# CAOV3 = experiment: as above; details: Gynecologic cancer cell panel viability, ATPlite luminescence, 48 h; series mostly up to 57.5 µM
# Summary of the method: as §1
# CASKI = experiment: as above; details: Gynecologic cancer cell panel viability, ATPlite luminescence, 48 h; series mostly up to 57.5 µM
# Summary of the method: as §1
# Es-2 = experiment: as above; details: Gynecologic cancer cell panel viability, ATPlite luminescence, 48 h; series mostly up to 57.5 µM
# Summary of the method: as §1
# HeLa = experiment: as above; details: Gynecologic cancer cell panel viability, ATPlite luminescence, 48 h; series mostly up to 57.5 µM
# Summary of the method: as §1
# Hek293T = experiment: as above; details: Gynecologic cancer cell panel viability, ATPlite luminescence, 48 h, control line for the selectivity index; series mostly up to 57.5 µM
# Summary of the method: as §1
# JEG-3 = experiment: as above; details: Gynecologic cancer cell panel viability, ATPlite luminescence, 48 h; series mostly up to 57.5 µM
# Summary of the method: as §1
# OV90 = experiment: as above; details: Gynecologic cancer cell panel viability, ATPlite luminescence, 48 h; series mostly up to 57.5 µM
# Summary of the method: as §1
# PA-1 = experiment: as above; details: Gynecologic cancer cell panel viability, ATPlite luminescence, 48 h; series mostly up to 57.5 µM
# Summary of the method: as §1
# SKOV3 = experiment: as above; details: Gynecologic cancer cell panel viability, ATPlite luminescence, 48 h; series mostly up to 57.5 µM
# Summary of the method: as §1
# Tov-21-G = experiment: as above; details: Gynecologic cancer cell panel viability, ATPlite luminescence, 48 h; series mostly up to 57.5 µM
# Summary of the method: as §1
# Tov112D = experiment: as above; details: Gynecologic cancer cell panel viability, ATPlite luminescence, 48 h; series mostly up to 57.5 µM
# Summary of the method: as §1
# [1] = Drug repurposing screens with cells derived from glioblastoma tumor samples (AID 1345199); details: GBM patient neurospheres viability, ATP luminescence, 48 h; also: nearly all actives have a fitted effect of over 40% in size; also: potency is read from the fitted curve at half-maximal effect
# Summary of the method: (§2)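 Four patient lines of CD133+ GBM neurospheres were screened at several concentrations; hits were retested in those lines plus three slower-growing GBM lines, using 48-hour treatment and ATP-based viability.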
# astro = experiment: as above; details: viability, ATP luminescence, 48 h; series mostly up to 45.9 µM
# Summary of the method: as §2
# [2] = target: Nuclear receptor subfamily 1 group I member 2 (Rattus norvegicus) (UniProt Q9R1A7); experiment: qHTS assay for small molecule activators of the rat pregnane X receptor (rPXR) signaling pathway (AID 651751; call rule not given here); details: rPXR reporter cells, luciferase (One-Glo), 24 h
# Nuclear receptor subfamily 1 group I member 2 (Rattus norvegicus), sequence (Q9R1A7 whole entry, looked up): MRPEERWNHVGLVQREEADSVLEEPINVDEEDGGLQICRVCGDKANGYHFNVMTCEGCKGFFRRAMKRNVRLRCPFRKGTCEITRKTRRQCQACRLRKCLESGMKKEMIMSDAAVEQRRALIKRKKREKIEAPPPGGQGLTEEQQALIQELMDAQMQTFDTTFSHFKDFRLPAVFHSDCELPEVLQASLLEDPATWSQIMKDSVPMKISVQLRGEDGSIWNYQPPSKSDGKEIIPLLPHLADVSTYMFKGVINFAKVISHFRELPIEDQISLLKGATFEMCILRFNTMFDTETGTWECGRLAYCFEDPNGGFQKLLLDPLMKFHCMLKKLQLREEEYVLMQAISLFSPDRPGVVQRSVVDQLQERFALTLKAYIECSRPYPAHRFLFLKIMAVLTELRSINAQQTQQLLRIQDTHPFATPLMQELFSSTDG
# [3] = qHTS assay for small molecule activators of the human pregnane X receptor (PXR) signaling pathway (AID 720659; call rule not given here)
# [4] = at 45.9 µM (top of the series), tumour line B
# [5] = at 45.9 µM (top of the series), tumour line D
# [6] = at 46 µM (top of the series), tumour line A
# [7] = at 46.1 µM (top of the series), tumour line C
# [8] = at 20 µM (top of the series), tumour line C
# [9] = at 21.2 µM (top of the series), tumour line B
# [10] = at 21.2 µM (top of the series), tumour line D
# [11] = at 21.3 µM (top of the series), tumour line A
smiles,measurement,setting,value
CCOCC(O)COc1ccc(NC(=O)CC[S+](C)C)cc1 (centres undefined),Potency,C33A,inactive
same,Potency,CAOV3,inactive
same,Potency,CASKI,inactive
same,Potency,Es-2,inactive
same,Potency,HeLa,inactive
same,Potency,Hek293T,inactive
same,Potency,JEG-3,inactive
same,Potency,OV90,inactive
same,Potency,PA-1,inactive
same,Potency,SKOV3,inactive
same,Potency,Tov-21-G,inactive
same,Potency,Tov112D,inactive
same,"activity, negative = cell killing",[1]; [4],-7.04%
same,"activity, negative = cell killing",[1]; [5],-30.9%
same,"activity, negative = cell killing",[1]; [6],-26.7%
same,"activity, negative = cell killing",[1]; [7],-28.1%
same,Potency,astro,inactive
CN(Cc1cc(Br)cc(Br)c1N)C1CCCCC1,Potency,C33A,inactive
same,Potency,CAOV3,inactive
same,Potency,CASKI,inactive
same,Potency,Es-2,inactive
same,Potency,HeLa,inactive
same,Potency,Hek293T,inactive
same,Potency,JEG-3,inactive
same,Potency,OV90,inactive
same,Potency,PA-1,inactive
same,Potency,SKOV3,inactive
same,Potency,Tov-21-G,inactive
same,Potency,Tov112D,inactive
same,"activity, negative = cell killing",[1]; [4],-30.4%
same,"activity, negative = cell killing",[1]; [7],-4.61%
same,Potency,[1]; tumour line A,5.62 µM (active)
CC(C)Cn1cnc2c(N)nc3ccccc3c21,Potency,C33A,inactive
same,Potency,CAOV3,inactive
same,Potency,CASKI,inactive
same,Potency,Es-2,inactive
same,Potency,HeLa,inactive
same,Potency,Hek293T,inactive
same,Potency,JEG-3,inactive
same,Potency,OV90,inactive
same,Potency,PA-1,inactive
same,Potency,SKOV3,inactive
same,Potency,Tov-21-G,inactive
same,Potency,Tov112D,inactive
same,"activity, negative = cell killing",[1]; [4],-23.5%
CN(C)CCc1c[nH]c2ccc(CS(=O)(=O)N3CCCC3)cc12,Potency,C33A,inactive
same,Potency,CAOV3,inactive
same,Potency,CASKI,inactive
same,Potency,Es-2,inactive
same,Potency,HeLa,inactive
same,Potency,Hek293T,inactive
same,Potency,JEG-3,inactive
same,Potency,OV90,inactive
same,Potency,PA-1,inactive
same,Potency,SKOV3,inactive
same,Potency,Tov-21-G,inactive
same,Potency,Tov112D,inactive
same,"activity, negative = cell killing",[1]; [4],-15.8%
same,"activity, negative = cell killing",[1]; [5],-5.89%
same,"activity, negative = cell killing",[1]; [6],-32.2%
same,"activity, negative = cell killing",[1]; [7],-0.0757%
same,Potency,astro,inactive
CCCN[C@H]1CCc2nc(N)sc2C1,Potency,C33A,inactive
same,Potency,CAOV3,inactive
same,Potency,CASKI,inactive
same,Potency,Es-2,inactive
same,Potency,HeLa,inactive
same,Potency,Hek293T,inactive
same,Potency,JEG-3,inactive
same,Potency,OV90,inactive
same,Potency,PA-1,inactive
same,Potency,SKOV3,inactive
same,Potency,Tov-21-G,inactive
same,Potency,Tov112D,inactive
same,"activity, negative = cell killing",[1]; [4],3.81%
same,"activity, negative = cell killing",[1]; [5],9.12%
same,"activity, negative = cell killing",[1]; [6],-26.8%
same,"activity, negative = cell killing",[1]; [7],-13%
same,Potency,astro,inactive
COc1cnc(NS(=O)(=O)c2ccc(N)cc2)nc1,Potency,C33A,inactive
same,Potency,CAOV3,inactive
same,Potency,CASKI,inactive
same,Potency,Es-2,inactive
same,Potency,HeLa,inactive
same,Potency,Hek293T,inactive
same,Potency,JEG-3,inactive
same,Potency,OV90,inactive
same,Potency,PA-1,inactive
same,Potency,SKOV3,inactive
same,Potency,Tov-21-G,inactive
same,Potency,Tov112D,inactive
same,"activity, negative = cell killing",[1]; [8],-10.8%
same,"activity, negative = cell killing",[1]; [9],-19.1%
same,"activity, negative = cell killing",[1]; [10],-2.41%
same,"activity, negative = cell killing",[1]; [11],-32%
CN1CCN(c2c(F)cc3c(=O)c(C(=O)O)cn(CCF)c3c2F)CC1,Potency,C33A,inactive
same,Potency,CAOV3,inactive
same,Potency,CASKI,inactive
same,Potency,Es-2,inactive
same,Potency,HeLa,inactive
same,Potency,Hek293T,inactive
same,Potency,JEG-3,inactive
same,Potency,OV90,inactive
same,Potency,PA-1,inactive
same,Potency,SKOV3,inactive
same,Potency,Tov-21-G,inactive
same,Potency,Tov112D,inactive
same,"activity, negative = cell killing",[1]; [4],-2.67%
same,"activity, negative = cell killing",[1]; [5],-2.82%
same,"activity, negative = cell killing",[1]; [6],-15.5%
same,"activity, negative = cell killing",[1]; [7],-9.27%
same,Potency,astro,inactive
CC1(C)[C@H](C(=O)O)N2C(=O)C[C@H]2S1(=O)=O,Potency,C33A,inactive
same,Potency,CAOV3,inactive
same,Potency,CASKI,inactive
same,Potency,Es-2,inactive
same,Potency,HeLa,inactive
same,Potency,Hek293T,inactive
same,Potency,JEG-3,inactive
same,Potency,OV90,inactive
same,Potency,PA-1,inactive
same,Potency,SKOV3,inactive
same,Potency,Tov-21-G,inactive
same,Potency,Tov112D,inactive
same,"activity, negative = cell killing",[1]; [4],1.79%
same,"activity, negative = cell killing",[1]; [5],-3.83%
same,"activity, negative = cell killing",[1]; [6],-4.41%
same,"activity, negative = cell killing",[1]; [7],9.89%
same,Potency,astro,inactive
Cc1nnc(NS(=O)(=O)c2ccc(N)cc2)s1,Potency,C33A,inactive
same,Potency,CAOV3,inactive
same,Potency,CASKI,inactive
same,Potency,Es-2,inactive
same,Potency,HeLa,inactive
same,Potency,Hek293T,inactive
same,Potency,JEG-3,inactive
same,Potency,OV90,inactive
same,Potency,PA-1,inactive
same,Potency,SKOV3,inactive
same,Potency,Tov-21-G,inactive
same,Potency,Tov112D,inactive
same,"activity, negative = cell killing",[1]; [4],4.69%
same,"activity, negative = cell killing",[1]; [5],17.1%
same,"activity, negative = cell killing",[1]; [6],7.16%
same,"activity, negative = cell killing",[1]; [7],5.44%
same,Potency,astro,inactive
same,max response,[2],-0.291%
same,outcome,[3],inactive
Cc1cccc(Nc2ccncc2S(=O)(=O)NC(=O)NC(C)C)c1,Potency,C33A,inactive
same,Potency,CAOV3,inactive
same,Potency,CASKI,inactive
same,Potency,Es-2,inactive
same,Potency,HeLa,inactive
same,Potency,Hek293T,inactive
same,Potency,JEG-3,inactive
same,Potency,OV90,inactive
same,Potency,PA-1,inactive
same,Potency,SKOV3,inactive
same,Potency,Tov-21-G,inactive
same,Potency,Tov112D,inactive
same,"activity, negative = cell killing",[1]; [8],-12.8%
same,"activity, negative = cell killing",[1]; [9],-1.96%
same,"activity, negative = cell killing",[1]; [10],-26%
same,"activity, negative = cell killing",[1]; [11],-11%
same,Potency,astro,inactive
O=P(O)(O)C(O)(Cc1cccnc1)P(=O)(O)O,Potency,C33A,inactive
same,Potency,CAOV3,inactive
same,Potency,CASKI,inactive
same,Potency,Es-2,inactive
same,Potency,HeLa,inactive
same,Potency,Hek293T,inactive
same,Potency,JEG-3,inactive
same,Potency,OV90,inactive
same,Potency,PA-1,inactive
same,Potency,SKOV3,inactive
same,Potency,Tov-21-G,inactive
same,Potency,Tov112D,inactive
same,"activity, negative = cell killing",[1]; [4],-9.54%
same,"activity, negative = cell killing",[1]; [5],-7.26%
same,"activity, negative = cell killing",[1]; [7],2.44%
same,Potency,astro,inactive
CNC1CCCN(c2c(F)cc3c(=O)c(C(=O)O)cn(C4CC4)c3c2OC)C1 (centres undefined),Potency,C33A,inactive
same,Potency,CAOV3,inactive
same,Potency,CASKI,inactive
same,Potency,Es-2,inactive
same,Potency,HeLa,inactive
same,Potency,Hek293T,inactive
same,Potency,JEG-3,inactive
same,Potency,OV90,inactive
same,Potency,PA-1,inactive
same,Potency,SKOV3,inactive
same,Potency,Tov-21-G,inactive
same,Potency,Tov112D,inactive
same,"activity, negative = cell killing",[1]; [4],0.798%
same,"activity, negative = cell killing",[1]; [5],-8.95%
same,"activity, negative = cell killing",[1]; [6],-37.3%
same,"activity, negative = cell killing",[1]; [7],-5.21%
same,Potency,astro,inactive
COc1ncnc(NS(=O)(=O)c2ccc(N)cc2)c1OC,Potency,C33A,inactive
same,Potency,CAOV3,inactive
same,Potency,CASKI,inactive
same,Potency,Es-2,inactive
same,Potency,HeLa,inactive
same,Potency,Hek293T,inactive
same,Potency,JEG-3,inactive
same,Potency,OV90,inactive
same,Potency,PA-1,inactive
same,Potency,SKOV3,inactive
same,Potency,Tov-21-G,inactive
same,Potency,Tov112D,inactive
same,"activity, negative = cell killing",[1]; [4],-5.91%
same,"activity, negative = cell killing",[1]; [5],-22.1%
same,"activity, negative = cell killing",[1]; [7],-21.2%
same,Potency,astro,inactive
CCCOc1ccc(C(=O)OCCN(CC)CC)cc1N,Potency,C33A,inactive
same,Potency,CAOV3,inactive
same,Potency,CASKI,inactive
same,Potency,Es-2,inactive
same,Potency,HeLa,inactive
same,Potency,Hek293T,inactive
same,Potency,JEG-3,inactive
same,Potency,OV90,inactive
same,Potency,PA-1,inactive
same,Potency,SKOV3,inactive
same,Potency,Tov-21-G,inactive
same,Potency,Tov112D,inactive
same,"activity, negative = cell killing",[1]; [7],-16.2%
same,Potency,[1]; tumour line A,14.1 µM (active)
same,Potency,astro,inactive
